PubChem BioAssay (NCI)
The panel holds about 83,000 compounds, 20% with a hit somewhere; the sample as a whole holds those more often.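 Results are percent growth after 48 hours of single-concentration exposure. 100 means growth as in untreated cells, lower positive values show inhibition; negative values down to -100 show cell death.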 Activity calls are given as the source filed them. How the source made its calls: active means growth percent below 10; inactive means the rest.

How the values were obtained:
Experiment in all cases: NCI-60 one-dose screen, 48 h (100 = growth as untreated, 0 = no growth, -100 = all killed)
Settings in all cases: 10 µM unless noted
[1] = test system: SK-MEL-2 melanoma
[2] = test system: EKVX NSCLC
[3] = test system: SN12C renal
[4] = test system: UO-31 renal
[5] = test system: TK-10 renal
[6] = test system: ACHN renal
[7] = test system: A498 renal
[8] = test system: CCRF-CEM leukemia
[9] = test system: MOLT-4 leukemia
[10] = test system: SR leukemia
[11] = test system: RPMI-8226 leukemia
[12] = test system: OVCAR-8 ovarian
[13] = test system: OVCAR-5 ovarian
[14] = test system: OVCAR-4 ovarian
[15] = test system: SK-OV-3 ovarian
[16] = test system: IGROV1 ovarian
[17] = test system: NCI/ADR-RES ovarian
[18] = test system: OVCAR-3 ovarian
[19] = test system: HS 578T breast
[20] = test system: CAKI-1 renal

Measured: growth

COc1ccc2c(c1)[nH]c(=O)c1c3cccc(F)c3cn21
active: [8] -17.5% | [11] -49.8% | [16] 6.16%
inactive: [1] 63.3% | [2] 46.8% | [3] 39.3% | [4] 33.1% | [5] 46.8% | [6] 37.7% | [7] 59.3% | [9] 36.3% | [10] 39.9% | [12] 27.4% | [13] 47.9% | [14] 47.8% | [15] 42.3% | [17] 15.8%

Cc1ccc(S(=O)(=O)c2nc(-c3ccccc3)oc2S(C)(=O)=O)cc1
active: [3] 0.543% | [4] 2.62% | [5] -72.8% | [6] -99.7% | [8] 0.985% | [9] -16.3% | [11] 8.94% | [18] -86.8%
inactive: [1] 67.5% | [2] 74.1% | [7] 85.2% | [12] 54.7% | [13] 66% | [14] 80.5% | [15] 76.6% | [16] 65.6% | [19] 91.2% | [17] 85.1%

O=C(C1=Cc2cc3ccccc3n2Cc2cnnn21)c1ccccc1
inactive: [1] 44.1% | [2] 82.9% | [3] 50.3% | [4] 64.8% | [5] 72.7% | [6] 74.6% | [20] 58% | [9] 42.1% | [11] 53.1% | [12] 51.8% | [13] 89.2% | [14] 82.7% | [15] 67.8% | [16] 44.6% | [18] 26.9% | [19] 69% | [17] 27%

FC(F)(F)c1cccc(-c2cn3c(ccc4ccccc43)n2)c1
inactive: [1] 102% | [2] 85.4% | [3] 97% | [4] 68.1% | [5] 122% | [6] 90.3% | [20] 71.4% | [9] 104% | [10] 95.1% | [11] 94.4% | [12] 94.8% | [13] 102% | [14] 97.7% | [15] 85.7% | [16] 81.5% | [18] 97.2% | [19] 104% | [17] 92.6%

COc1cc2c(cc1OCCCN1CCN(CCCn3c4ccccc4c4ccccc43)CC1)N=C[C@@H]1CCCN1C2=O
active: [1] -78.1% | [2] -86.8% | [3] -47.9% | [4] -91.7% | [5] -79.6% | [6] -100% | [7] -96.9% | [8] -11.4% | [9] -39.6% | [10] -34.7% | [11] -57.4% | [12] -6.46% | [13] 3.88% | [14] -39.5% | [15] -80.5% | [16] -64.6% | [19] -54.5% | [17] 1.66%

COc1cc(/C=C/C(=O)N2CCN(C(=O)/C=C/c3cc(OC)c(OC)c(OC)c3)CC2)cc(OC)c1OC
inactive: [1] 110% | [2] 114% | [3] 102% | [4] 88.5% | [5] 121% | [6] 106% | [20] 119% | [8] 98.6% | [9] 95.9% | [11] 98.6% | [12] 96.4% | [13] 111% | [14] 103% | [15] 116% | [16] 111% | [18] 117% | [19] 98.8% | [17] 113%

O=C(O)c1cn(C2CC2)c2cc(N3CCN(C(=O)/C=C/c4ccc(Cl)cc4)CC3)c(F)cc2c1=O
inactive: [1] 98.8% | [2] 80.4% | [3] 70.5% | [5] 105% | [6] 76.7% | [20] 73.8% | [9] 57.8% | [10] 79.7% | [11] 70.7% | [12] 80.5% | [13] 91% | [14] 81% | [15] 66.4% | [16] 67.2% | [18] 78.8% | [19] 65.4% | [17] 86.1%
active: [4] -62.8%

COc1ccc2[nH]c(=O)c3c4ccccc4cn3c2c1
inactive: [1] 50.5% | [2] 39.1% | [3] 21.5% | [5] 16.9% | [6] 23.2% | [7] 50.3% | [12] 24.4% | [13] 31.4% | [14] 49.1% | [15] 32.8% | [16] 16.8% | [17] 24.8%
active: [4] 9.09% | [8] -31.2% | [9] 6.08% | [10] -27.2% | [11] -59.6%

CCN1CCN(CC(=O)N2c3cccc4cccc(c34)N(C(=O)CN3CCN(CC)CC3)C2c2cn(-c3ccccc3)nc2-c2cccc([N+](=O)[O-])c2)CC1
active: [1] -9.31% | [3] -53% | [4] -26.1% | [5] -41.4% | [6] -43.6% | [8] -33.6% | [9] -33.7% | [10] -48% | [11] -39.3% | [12] -9.32% | [13] 1.54% | [14] -76.4% | [16] -29.1% | [18] -70.8%
inactive: [2] 36.5% | [7] 74.7% | [15] 115% | [19] 69.6% | [17] 47.3%

C=C1CCC2C3(C)COC(C)(C)OC3CCC2(C)C1C/C=C1/C(=O)OCC1Oc1ccccc1OC (stereo not drawn)
inactive: [1] 95.6% | [2] 96.5% | [3] 84.2% | [4] 83.5% | [5] 139% | [6] 79.9% | [20] 90.6% | [8] 13.3% | [9] 77.7% | [10] 28.9% | [12] 81.1% | [13] 101% | [14] 60.7% | [15] 114% | [16] 76.2% | [18] 31.3% | [19] 113% | [17] 85.6%

O=C(O)C1CCCCN1c1nc(Cl)nc(Cl)n1 (stereo not drawn)
inactive: [1] 104% | [2] 99.8% | [3] 103% | [4] 98.1% | [5] 103% | [6] 113% | [7] 90% | [8] 105% | [9] 104% | [10] 118% | [11] 109% | [12] 99.3% | [13] 105% | [15] 99.9% | [16] 106% | [18] 108% | [19] 103% | [17] 101%

O=Nc1c(-c2cccc([N+](=O)[O-])c2)nc2ncccn12
inactive: [1] 85.2% | [2] 108% | [3] 91.5% | [5] 85% | [6] 29.1% | [7] 103% | [12] 81.1% | [13] 93.5% | [14] 86.5% | [15] 101% | [16] 40.5% | [18] 44.9% | [19] 107% | [17] 97.5%
active: [4] -3.03% | [8] -27.2% | [9] 7.7% | [10] -27.8% | [11] -30.7%

COc1ccc(-c2nc(/C=N/Nc3cc(C)nc4ccc(Br)cc34)c(C)o2)cc1
active: [2] -8.99% | [3] -89.2% | [4] -99.1% | [5] -51.8% | [6] -100% | [8] -50.4% | [9] -53.3% | [10] -21% | [11] -54.5% | [12] -53.3% | [13] -97.5% | [14] -94.9% | [16] -80.5% | [18] -96.6% | [19] -44.4% | [17] -65.9%
inactive: [1] 104% | [7] 58.5% | [15] 93.2%

NC1N=C(SCC(=O)N2CCN(c3cc4c(cc3F)c(=O)c(C(=O)O)cn4C3CC3)CC2)NC(=O)/C1=C/c1ccc(Cl)cc1 (stereo not drawn)
inactive: [1] 108% | [2] 92.8% | [3] 99.4% | [4] 79% | [5] 107% | [6] 102% | [7] 106% | [8] 107% | [9] 109% | [10] 110% | [11] 101% | [12] 102% | [13] 104% | [14] 99.5% | [15] 114% | [16] 104% | [18] 109% | [19] 106% | [17] 105%

COc1ccc(/C=C2\Oc3cc(OCCCN4CCCC4)ccc3C2=O)cc1
inactive: [1] 100% | [2] 89.6% | [3] 90.4% | [4] 73.9% | [5] 95.2% | [6] 92.6% | [20] 91.6% | [9] 72.2% | [11] 86.9% | [12] 95.9% | [13] 92.9% | [14] 90.1% | [15] 106% | [16] 88.4% | [18] 94.3% | [19] 89.3% | [17] 96.2%
active: [10] -28.4%

CC(C)(C)N1CCC1C(N)=O (stereo not drawn)
inactive: [1] 159% | [2] 92.2% | [3] 104% | [4] 131% | [5] 91.8% | [20] 83% | [7] 136% | [8] 93% | [9] 120% | [10] 115% | [11] 87.5% | [12] 102% | [13] 48.7% | [14] 104% | [15] 104% | [16] 265% | [18] 105% | [19] 111%
active: [17] -4.51%

COc1cc(Cn2cc3c(c2)-c2oncc2CC3)cc(OC)c1OC
active: [7] -1.56% | [15] -5.27% | [18] -40.5% | [19] 7.08% | [17] -13.9%
inactive: [1] 23.7% | [2] 40.6% | [3] 30.2% | [4] 27.5% | [5] 53.3% | [20] 20.8% | [8] 17.3% | [9] 17.6% | [10] 11.3% | [11] 22.8% | [12] 16.6% | [13] 41.2% | [14] 48%
